How the values were obtained:
Assay in all cases: PBM binding z-score (relative to random genomic background probes); higher = stronger binding; sequences stand for … in GC…GCGATTGACAGCGTAGAATGAAGG
[1] = tested on: RARb homodimer (NR concentration 270 nM)
Procedure, shortened: (§1)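 Binding z-scores take random background probes as their reference. They come from custom Agilent 4×180K protein-binding microarrays incubated 1 h with ligand-free nuclear receptor dimers, with antibodies against each partner (one per run) detecting binding. Scanned fluorescence was regression-normalized.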

[2] = tested on: RARg:RXRa (NR concentration 270 nM, RXRa partner concentration 90 nM)
Procedure, shortened: as §1

[3] = tested on: RARg homodimer (NR concentration 270 nM)
Procedure, shortened: as §1

[4] = tested on: RXRa DBDmut IVT, anti-RXR (DBD mutation: RXRa K156A/R161A, NR concentration 90 nM)
Procedure, shortened: as §1

[5] = tested on: RXRa homodimer (NR concentration 180 nM)
Procedure, shortened: as §1

[6] = tested on: THRa:RXRa (NR concentration 90 nM, RXRa partner concentration 90 nM)
Procedure, shortened: as §1

[7] = tested on: THRa homodimer (NR concentration 90 nM)
Procedure, shortened: as §1

[8] = tested on: VDR homodimer (NR concentration 270 nM)
Procedure, shortened: as §1

Row | Sequence | PBM binding z-score [1] | PBM binding z-score [2] | PBM binding z-score [3] | PBM binding z-score [4] | PBM binding z-score [5] | PBM binding z-score [6] | PBM binding z-score [7] | PBM binding z-score [8]
1 | ATCTCTGGGTAACCAAGTTCAGTGAATGCCGAAC | 1.28 | 0.665 | 0.596 | 0.665 | 0.412 | 1.46 | 0.335 | 2.64
2 | CAAACTAGGTCACAGAGGTAAAAGTCCGTGCGTA | 3.54 | 4.87 | 5.32 | 1.95 | 3.93 | 3.71 | 1.63 | 2.01
3 | TCGACTAGGTTAGTCGGGGCATTCAGCCAACATA | 0.379 | -0.0311 | -0.0411 | 0.284 | -0.049 | 1.1 | -0.279 | 0.492
4 | GTACCAAGTTGAATAGGTCGTTGATGAGTAGGCG | 0.758 | 0.982 | 0.525 | 0.103 | 0.719 | 0.151 | -0.492 | 0.477
5 | CGAACTAGGTCCAGGACAGTGAATCTCCGCACGC | -0.206 | -0.326 | -0.183 | 0.703 | -0.387 | 0.749 | 0.778 | 0.133
6 | CCTACTGGGCCTTTCAGAGGTCATTGATCATATG | 3.64 | 3.43 | 2.71 | 0.749 | 3.84 | 3.04 | 1.36 | 2.8
7 | CCCGACAGGTGAAAGGTAACTCAGTCTGGTACGC | 0.903 | 1.26 | 0.581 | -0.307 | 2.02 | 1.09 | 0.506 | -0.0778
8 | CGTCCAAGGTCAATGCTAGGTCAGGGAAAGCATT | 4.99 | 7.46 | 6.5 | 3.47 | 5.08 | 4.67 | 3.21 | 2.33
9 | TCCCGGAGGACACGAAGGTCAGAGCTTTCCAGAG | 3.55 | 3.07 | 3.74 | 0.527 | 1.59 | 2.83 | 1.17 | 1.11
10 | CATACAGGGTGAGCTAGGCCAGAGTAGGGACGGC | 0.342 | 0.54 | 0.662 | -1.01 | 0.302 | 0.989 | 0.182 | -0.497
11 | TCATATAGGTAAACAGGTGAAAGTTCGTAAGTTA | 1.49 | 1.11 | 0.601 | 1.62 | 2.31 | 1.4 | 0.587 | 1.55
12 | CAGCCTAGGTCAGGGCCAGTGTAGGAGGAACGTT | 2.75 | 2.76 | 3.69 | -0.674 | 1.58 | 2.17 | 0.608 | -0.169
13 | GCGACTGGGGCAAAGCAGGTTACAATAAGGTTGG | 1.15 | 0.682 | 0.779 | -0.0572 | 0.668 | 3.11 | 0.0569 | -0.351
14 | ACCGAAAGGTCGACGAGGTGAGTATACACCGTTT | 3.18 | 4.28 | 4.13 | 1.58 | 4.27 | 3.61 | 0.645 | 1.01
15 | TAGCCTAGGTCATGTGGGCCAGTATAGTGTCGGC | 3.33 | 3.77 | 4.65 | 0.816 | 3.13 | 2.97 | 1.48 | 0.672
16 | AGAATGAGCTTAAGATCAGGGAAACAGAATACAT | -0.611 | -0.159 | 0.233 | -0.641 | -0.0967 | -0.123 | -0.875 | -0.392
17 | ATATGTAGGTTAGCTGGGGACATTCAGACTAGGC | 1.29 | 0.981 | 1.34 | 0.879 | 0.737 | 4.93 | 2.11 | 1.3
18 | ACATACGGGTCAACGAGGTTATAGCACGCGTATA | 3.66 | 5.55 | 5.24 | 2.49 | 5.71 | 3.82 | 0.951 | 3.69
19 | GCGACTCGGGCAAAGCAGGTTACCATAAGGTTGG | 0.473 | 0.453 | 0.464 | -0.723 | 0.252 | 1.87 | -0.264 | -0.533
20 | CCTAGCAGGCCAATATGGGTCACTCAAGGCTTGA | 2.09 | 1.38 | 1.31 | -0.181 | 1.36 | 2.5 | -0.509 | -0.211
21 | TTACCAAGGTGAAAGGTCCTTGATGCACGCCTTG | 1.22 | 1.67 | 0.796 | -0.243 | 2.47 | 2.28 | 0.542 | -0.756
22 | TTACCAAGCTGAAAGGTCGTTGATGCACGCCTTG | 1.45 | 1.06 | 0.528 | -0.0422 | 2.04 | 0.936 | -0.608 | 0.539
23 | CGTCAAAGTTCAAGGGAACGTAACAGAAAGCAGC | 3.52 | 4.97 | 5.93 | 4.46 | 4.17 | 1.72 | -0.254 | 2.72
24 | CAAACTAGGTCTCAGAGGTCAAAGTCCGTGCGTA | 4.68 | 5.13 | 4.6 | 1.65 | 6.01 | 3.63 | 1.7 | 4.57
25 | TCATGTAGGTAAACAGGTGAAAGTCCGTAAGTTA | 0.722 | 0.133 | 0.0838 | 0.975 | 0.516 | 0.578 | 0.226 | -0.0362
26 | ATCTCTAGGTAACAAGTTCAGCGAAAGAGAGGAC | 2.17 | 2.04 | 1.72 | 0.87 | 1.27 | 1.74 | 0.96 | 3
27 | TCATATAGGTAAAAGGTTAAAGTCGGTGTGGTAA | 2.41 | 3.05 | 1.54 | 2.12 | 4.88 | 2.27 | 0.509 | 0.746
28 | ATCTCTAGATAAAGTTCAGTGAAAGATCGATAGA | 1.84 | 1.4 | 2.06 | 0.839 | 0.79 | 0.243 | -0.14 | 1.66

Source: the supplement of paper PMC6555819
